# Lassa entry inh = blocks Lassa virus binding to or entry into cells. hit rate 1.2% among 300,000. Potency, µM (titrated, usually from 37.9 µM), for inactives: at the highest dose activity change, negative = inhibition, most hits filed as inhibitors. Lassa virus pseudotype entry inhibition, cell reporter; calls by dose curve; tested in HEK293 cells; also: potency is read from the fitted curve at half-maximal effect; nearly all actives have a fitted effect of over 50% in size
# FMDV inh = foot and mouth disease virus antiviral activity. hit rate 1.2% among 410,000. Potency, µM (titrated, usually from 57.9 µM), inactives show at the highest dose activity change, negative = inhibition, usual class: inhibitors. FMDV antiviral cell-based qHTS; calls by dose curve; tested in HEK293T cells; also: read-out not given here; potency is read from the fitted curve at half-maximal effect; nearly all actives have a fitted effect of over 45% in size
# VACV Venus inh = inhibitors of vaccinia virus (Venus reporter) | Vaccinia virus Venus reporter expression, fluorescence | hit rate 0.46% among 330,000 | Potency, µM (series often up to 36.5 µM), inactives show at the top dose activity change, negative = inhibition, hits mostly inhibitors; calls by dose curve; tested in A549 cells; also: potency is read from the fitted curve at half-maximal effect; nearly all actives have a fitted effect of over 30% in size
# Vaccinia mCherry = inhibitors of vaccinia virus infection (mCherry reporter signal); Vaccinia virus mCherry reporter infection, fluorescence; Potency, µM (doses to about 36.5 µM), inactives show at the highest dose activity change, negative = inhibition, hits mostly inhibitors; hit rate 0.63% among 310,000; AID 720579; calls by dose curve; tested in A549 cells; also: potency is read from the fitted curve at half-maximal effect; nearly all actives have a fitted effect of over 35% in size
# HCMV antiviral = human cytomegalovirus inhibition. HFF cells, HCMV-luciferase reporter, 72 h; hits give low values. activity change, negative = inhibition, % at 57.5 µM. hit rate 4.5% among 410,000. AID 1259415; in the data active = activity change below about -60%; inconclusive = no clear call, values can overlap the other calls; inactive = above about -39%
#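 Two-dose cell screen: HFF monolayers treated with compounds and infected with luciferase-expressing HCMV at 1 PFU/cell, 72 h at 37C, then lysed for luciferase measurement.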
# Marburg entry inh = Marburg virus entry inhibition | AID 540276 | Potency, µM (highest dose often 37.8 µM), for the others: top-dose activity change, negative = inhibition, hits mostly inhibitors | hit rate 1.8% among 300,000 | Marburg virus pseudotyped entry inhibition, cell reporter; calls by dose curve; tested in HEK293 cells; also: potency is read from the fitted curve at half-maximal effect
# * = called active by the depositor; i = inactive; ? = inconclusive; / = no result shown; [ ] = another dose, or the depositor's remark. Hits are enriched below; roughly 6.5% of the tested compounds scored in any of these assays. % is scaled to controls: 0 for no effect and ±100 for the full control effect.
SMILES,Lassa entry inh,FMDV inh,VACV Venus inh,Vaccinia mCherry,HCMV antiviral,Marburg entry inh
COc1ccc(Cn2c(=O)[nH]c3cc(C(=O)N4CCN(c5cccc(OC)c5)CC4)ccc3c2=O)cc1,5%[46.1 µM],?,-7%,-17%,-9,-19%[46.1 µM]
CCCN(CC(=O)Nc1ccccc1OC)C(=O)CCCN1C(=O)c2ccccc2C1=O,-2%[46.1 µM],-21%,-6%,-17%,-26,-11%
COc1ccccc1C1CN(Cc2cnn(C)c2C)Cc2ccccc2O1 (stereo not drawn),/,-10%,-1%,-18%,/,/
COc1cc(/C=N/NC(=O)c2cccc(NC(=O)c3ccccc3)c2)ccc1O,20%,4%,-8%,?,-82*,6%[46.1 µM]
COc1ccc(S(=O)(=O)Nc2c(NC3CCCCC3)c3ccccc3oc2=O)cc1OC,/,-11%,/,/,?,/
CC(=O)Nc1cccc(NC(=O)c2ccc(COc3ccccc3)cc2)c1,?,40%,-13%,3%,57,?
CCOc1ccccc1NC(=O)CSc1nc(-c2cccs2)cc(C(F)(F)F)n1,0%[46.1 µM],-12%,-19%,-22%,-2,1%[46.1 µM]
Cc1cc(C)c(C)c(S(=O)(=O)NC2CCCCC2)c1C,1%[46.1 µM],45%,-4%,i,-9,?
CC(=O)c1ccc2c(c1)N(Cc1ccccc1Cl)C(=O)C(C)S2 (stereo not drawn),/,-1%,-5%,33%,-98*,/
Cc1ccc(-n2nc(C)c(C(=O)NCCCN3CCN(c4ccc(F)cc4)CC3)c2-n2cccc2)cc1,?,-22%,-27%,?,-70*,/
c1ccc(NC2C(c3ccccc3)=Nc3ccccc3-n3nnnc32)cc1 (stereo not drawn),/,/,/,/,3,/
OCCN1CCN(CCCN2c3ccccc3Sc3ccc(Cl)cc32)CC1,15µM*,-21%,?,?,-8,5µM*
FC(F)Sc1ccc(NC(=S)NC(c2ccccc2)c2ccccc2)cc1,?,?,/,/,-98*,18µM*
O=C(Cc1ccc(OCCc2ccccc2)cc1)NO,/,/,-8%,12%,/,/
COc1ccc(-c2csc(NC(=O)CCNC(=O)c3ccco3)n2)cc1,/,-22%,-2%,i,-7,/
O=C1CC(c2ccccc2)Cc2nc(N3CCc4ccccc4C3)ncc21 (stereo not drawn),15µM*,-6%,/,/,-26,15%
O=C(NCc1ccco1)c1cc2ccccc2c(=O)o1,?,31%,-9%,i[1.46 µM],-36,20%
CCOC(=O)CSC1=NC(=O)/C(=C\c2ccc(OC(C)=O)cc2)S1,?,22%,/,/,113,8.2µM*
C=CCNc1nnc(S[C@@H]2CC(=O)N(c3ccc(OC)cc3)C2=O)s1,/,/,/,/,/,-8%
CN(C)c1ccc(C=C2C(=O)c3ccccc3C2=O)cc1,/,/,-4%,34%,/,/
COc1ccc(C=CC2=CC3(C)CC2(C)C(c2ccc(OC)cc2)CC3=O)cc1 (stereo not drawn),/,/,/,/,/,-13%[14.2 µM]
O=[N+]([O-])c1ccc(N2CCN(S(=O)(=O)Cc3ccccc3)CC2)cc1N1CCOCC1,13µM*,?,-29%,-14%,1,?
C=C(c1ccc2nc(NC(=O)OC)[nH]c2c1)c1cccs1,?,12%,?,?,-88*,?
COc1cc(-c2c(OC)cccc2OC)cc2c1OCCN(C(=O)CCC(=O)c1ccc(F)cc1)C2,/,-7%,17%,-2%,/,/
Cc1ccc(-n2c(C)cc(C(=O)CSc3nncs3)c2C)cc1,?,/,?,?,-71*,?
SMILES,Lassa entry inh,FMDV inh,VACV Venus inh,Vaccinia mCherry,HCMV antiviral,Marburg entry inh
COc1ccnc(N2CCN(c3ccc(Cl)cc3)CC2)c1C#N,-27%,?,-9%,-15%,-68*,-2%
COc1ccc2c(c1)-c1nc(-n3ncc(C(=O)NC(C)(C)CO)c3C3CC3)ncc1CC2,/,-20%,-1%,-18%,/,/
Cc1cc(Nc2nc3ccccc3nc2Cl)n(-c2ccccc2)n1,?,?,/,/,-90*,?
COC(=O)C1=C(C)N=C2S[C@@H](C)C(=O)N2[C@H]1c1cccs1,/,/,/,/,/,6%
Cc1nn(-c2cccc(Cl)c2)c2nc(-c3cccnc3)cc(C(F)(F)F)c12,16%[46.1 µM],-13%,-3%,-5%,-33,8%[46.1 µM]
COc1ccc(OC)c(C2CC(=O)c3c([nH]c(C(=O)OCc4ccc(C)cc4)c3C)C2)c1 (stereo not drawn),-10%[46.1 µM],0%,-26%[7.34 µM],-5%[7.34 µM],-28,?
Cc1ccc(C)c(C(=O)CN2C(=O)c3ccccc3C2=O)c1,0%[46.1 µM],17%,-3%,-22%,-14,-3%[46.1 µM]
CCOC(=O)N/N=C/c1ccc(N(CC)CC)cc1O,4.5µM*,32%,?,?,24,?
O=C(/C=C/c1ccccc1)N1CC2ON=C(c3c(F)cccc3Cl)C2C1 (stereo not drawn),/,/,/,/,-8,/
C#CCN1C(=O)[C@]2(O[C@H](COc3ccccc3)CC3=CCCC32)c2c(Br)cccc21 (stereo partly drawn),/,/,/,/,/,8%[14.2 µM]
CC(O)C1C=CC=CC(=O)OC2CC3OC4C5OC5(C)C(O)CC4(COC(=O)C(O)C(C)CCO1)C2(C)C31CO1 (stereo not drawn),/,/,/,/,-98*,0.13µM*
O=C(NCc1ccccc1)C1Cc2c(-c3ccc4c(c3)OCO4)ccnc2O1 (stereo not drawn),/,-1%,?,-8%,-67*,/
CSc1ccc(/C=N/Nc2nc(C)cc(C)n2)cc1,7.1µM*,10%,-6%,i,?,4%
CN1CCN(Cc2ccc(-c3cc4ncnc(Nc5ccc(OCc6cccc(F)c6)c(Cl)c5)c4s3)o2)CC1,20µM*,/,/,/,/,/
O=C1COc2ccc(-c3csc(NCCc4ccccc4)n3)cc2N1,?,40µM*,-13%,-20%,15,?
CC(C)Oc1ccc(Nc2cc3c(cn2)cc(-c2cnn(C)c2)n3C)cc1,/,/,/,/,9,/
CCN(CC)C(=O)c1cccc(-c2csc(C(O)c3ccc(OC)cc3)n2)c1 (stereo not drawn),/,?,-2%,i,-13,/
CCOC(=O)N/N=C/c1cn(CCCOc2ccc(C)cc2)c2ccccc12,?,-12%,-24%,?,-5,7.1µM*
CC(O)[C@H]1CN=C(N)N1CCc1cc(C(F)(F)F)cc(C(F)(F)F)c1 (stereo partly drawn),/,-2%,-2%,-20%,-5,/
NN(CCO)C(=S)Nc1ccc(Cl)cc1,0%[46.1 µM],-7%,?,10µM*,73,25%[46.1 µM]
COC1=C(C)C(O)=C(C(=O)/C=C/c2ccccc2)C(=O)C1(C)C,/,-4%,?,11µM*,-77*,/
COc1ccc(N=N/C(=C\O)C(=O)c2cccs2)cc1,?,-8%,7%,?,-92*,-29%[46.1 µM]
Cc1ccc(Nc2nc(-c3c(C)nc4ccccn34)cs2)cc1,?,25µM*,10µM*,?,-101*,-41%
CCc1cc(=O)oc2c(CNCc3ccc(OC)cc3OC)c(O)c(Cl)cc12,?,-7%,-4%,-12%,160,-3%
CNC(=O)/C(C#N)=C/c1c(N(Cc2ccccc2)Cc2ccccc2)nc2ccccn2c1=O,11µM*,-23%,?,-20%,-36,16µM*
CC1=CC(C)(C)n2c(O)c(N=NC(N)=S)c3cc(C)cc1c32,14%,-24%,/,/,-68*,14%
